{
  "source": "PubChem BioAssay AID488969",
  "about": "(Vanderbilt High Throughput Screening Facility, 2010)",
  "note": "In all, about 110,000 compounds were measured (“z-score”: median about -0.1, highest 2% from about 2 on). What follows is part of a selection rich in the highest values, with near analogues and random picks from the rest. Activity calls are given as the source filed them.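 The calls were made as follows: active = z-score in the third read window above 3 or below -3; inactive = the rest.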",
  "data": [
    {"target": "Metabotropic glutamate receptor 8 (Rattus norvegicus) (UniProt P70579)", "sequence (P70579 whole entry, looked up)": "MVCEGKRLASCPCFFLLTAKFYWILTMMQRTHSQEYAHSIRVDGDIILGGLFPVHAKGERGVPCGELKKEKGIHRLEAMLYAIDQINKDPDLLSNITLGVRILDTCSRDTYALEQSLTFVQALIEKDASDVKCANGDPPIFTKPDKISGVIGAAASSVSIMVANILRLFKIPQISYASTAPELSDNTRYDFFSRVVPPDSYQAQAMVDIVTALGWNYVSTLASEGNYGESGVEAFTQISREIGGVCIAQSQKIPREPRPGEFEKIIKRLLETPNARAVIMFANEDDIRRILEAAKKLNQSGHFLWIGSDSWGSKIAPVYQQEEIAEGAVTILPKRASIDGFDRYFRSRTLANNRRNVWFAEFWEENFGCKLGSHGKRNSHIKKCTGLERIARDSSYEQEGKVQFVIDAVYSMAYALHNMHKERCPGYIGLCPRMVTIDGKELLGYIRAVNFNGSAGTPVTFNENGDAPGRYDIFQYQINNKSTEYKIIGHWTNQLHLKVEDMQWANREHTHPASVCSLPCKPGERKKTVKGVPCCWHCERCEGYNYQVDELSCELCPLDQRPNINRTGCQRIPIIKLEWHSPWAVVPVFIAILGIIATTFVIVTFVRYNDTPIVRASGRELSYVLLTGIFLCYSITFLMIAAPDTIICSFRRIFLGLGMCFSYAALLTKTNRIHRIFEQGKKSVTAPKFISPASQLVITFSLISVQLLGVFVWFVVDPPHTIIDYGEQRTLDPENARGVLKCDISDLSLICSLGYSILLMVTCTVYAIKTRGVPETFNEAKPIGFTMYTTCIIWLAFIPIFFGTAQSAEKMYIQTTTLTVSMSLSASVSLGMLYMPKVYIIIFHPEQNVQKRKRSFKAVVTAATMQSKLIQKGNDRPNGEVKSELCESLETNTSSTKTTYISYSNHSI", "experiment": "mGluR8 Gi/Go-coupled signaling modulation – cell-based, rat, thallium flux, HTS, primary screen (AID 488969)", "conditions": "HEK293 rat mGluR8, GIRK (G protein-gated inwardly rectifying potassium channel) thallium flux, FluoZin2; at 10 µM; stronger effect = higher value; submaximal glutamate (EC20) added with thallium", "values": [
      {"smiles": "COc1ccc(C(=O)NCc2cn3ccsc3n2)cc1OC", "z-score": -0.547},
      {"smiles": "Cc1ccc(C(=O)O/N=C/c2ccc3c(c2)OCO3)cc1", "z-score": -0.102},
      {"smiles": "CCOC(=O)C1CCN(C(=O)COc2ccc(Cl)cc2Cl)CC1", "z-score": -0.471},
      {"smiles": "Cc1[nH]n(-c2ccccc2)c(=O)c1S(=O)(=O)c1ccccc1", "z-score": -0.642},
      {"smiles": "COc1ccc(CNC(=O)CSc2ccc(Br)cc2)cc1OC", "z-score": 0.192},
      {"smiles": "CC(CCc1ccccc1)NC(=O)COC(=O)C1=COCCO1", "note": "(stereo not given)", "z-score": 0.664},
      {"smiles": "COc1ncnc2c1sc1nc(-c3ccccc3)c3c(c12)CCCC3", "z-score": -0.0945},
      {"smiles": "Cc1cccc(/C=C2\\CS/C(=C\\c3cccc(C)c3)C2=O)c1", "z-score": -0.0758},
      {"smiles": "O=[N+]([O-])c1cc(C(F)(F)F)ccc1N1CCN(S(=O)(=O)c2ccc3ccccc3c2)CC1", "z-score": -0.295},
      {"smiles": "Cc1cc(=O)oc(C)c1C(=O)N1CCN(C(c2ccccc2)c2ccccc2)CC1", "z-score": 0.596},
      {"smiles": "CC1=C(C(=O)OC(C)C)C(c2cncc(-c3ccc(F)cc3)c2)C(C#N)=C(N)O1", "note": "(stereo not given)", "z-score": -0.367},
      {"smiles": "CCOC(=O)N1CCC(NC(=O)c2ccc(CS(=O)(=O)c3ccc(OC)cc3)o2)CC1", "z-score": -0.141},
      {"smiles": "CCOCCCNCC(=O)NC1(C)C2CCC(C2)C1(C)C", "note": "(stereo not given)", "z-score": -0.581},
      {"smiles": "CN(C)/C=N/C(=S)Nc1ccccc1F", "z-score": 0.0261},
      {"smiles": "CN(C)S(=O)(=O)c1cccc(NC(=S)Nc2ccc(Cl)cc2Cl)c1", "z-score": "7.58 (active)"},
      {"smiles": "CCOC(=O)c1cnn2c(C)cc(-c3ccccc3)nc12", "z-score": 2.74},
      {"smiles": "CCC/C(=N/NC(=O)c1csc(C)c1C)c1ccc(Cl)s1", "z-score": "5.92 (active)"},
      {"smiles": "Cc1ccc(-c2nnc(CSc3nc(C(C)C)nc4sc(C)c(C)c34)o2)cc1", "z-score": 1.42},
      {"smiles": "COc1cc(OC)nc(NC(=O)CSc2nnc(-c3ccccc3)n2C2CCCCC2)n1", "z-score": -0.277},
      {"smiles": "C/C(=N\\NC(N)=S)c1ccc(Cl)s1", "z-score": 2.19},
      {"smiles": "COc1cc(CNCCO)cc(Br)c1OCc1ccccc1Cl", "z-score": 1.32},
      {"smiles": "CCCCn1c(=S)[nH]c2c(oc3ccc(Cl)cc32)c1=O", "z-score": "13.1 (active)"},
      {"smiles": "COc1ccc(-c2cc(C(F)(F)F)c3c(n2)sc2c(O)cc(=O)[nH]c23)c(OC)c1", "z-score": "5.32 (active)"},
      {"smiles": "CC(=O)c1cccc(NC(=O)c2ccc(N(Cc3ccccc3)S(C)(=O)=O)cc2)c1", "z-score": -0.207},
      {"smiles": "CC(C)CCNC(=O)C(C)N(C(=O)Cn1nnc(-c2ccc(F)cc2)n1)C1CCCC1", "note": "(stereo not given)", "z-score": 2.82},
      {"smiles": "CCOc1ccc(/C=C/C(=O)Nc2ccc(N3CCOCC3)cc2)cc1", "z-score": -0.494},
      {"smiles": "CC(C)(C)NC(=O)COC(=O)/C=C/c1ccc(F)cc1", "z-score": -0.0768},
      {"smiles": "O=C1C2C(c3ccccc3)C=CC(c3ccccc3)C2C(=O)N1CCCO", "note": "(stereo not given)", "z-score": -0.894},
      {"smiles": "Nn1c(SCC(=O)Nc2ccc3c(c2)OCO3)nnc1-c1ccc(Cl)cc1", "z-score": -0.179},
      {"smiles": "O=S(=O)(Cc1ccccc1)N1CCCC(c2nc(-c3ccc(F)cc3)no2)C1", "note": "(stereo not given)", "z-score": -0.449},
      {"smiles": "c1ccc(-n2nnnc2NC2CCCCC2)cc1", "z-score": -0.018},
      {"smiles": "COc1cc(-c2nc3ccccc3c(=O)n2N)cc(OC)c1OC", "z-score": -0.0215},
      {"smiles": "CCc1ccc2nc(-c3cccc(C)c3)nc(SCC(=O)NCC3CCCO3)c2c1", "note": "(stereo not given)", "z-score": -0.227},
      {"smiles": "CCOC(=O)C(C)Sc1nnc(Cc2cc(=O)[nH]c(=O)[nH]2)n1-c1ccc(OCC)cc1", "note": "(stereo not given)", "z-score": 0.465},
      {"smiles": "Cc1cccc(C(=O)N2c3ccccc3C(=O)OC2c2ccc3c(c2)OCO3)c1", "note": "(stereo not given)", "z-score": -0.842},
      {"smiles": "O=C(C1CCCO1)N1N=C(c2ccc(Br)cc2)CC1c1ccco1", "note": "(stereo not given)", "z-score": -0.195},
      {"smiles": "Cc1c(NC(=O)N(C)C)c(=O)n(-c2ccccc2)n1C", "z-score": -0.0915},
      {"smiles": "COc1ccc(OC)c(-c2c[n+](=O)c3c(n2[O-])CCCC3)c1", "z-score": 0.0184},
      {"smiles": "C=CCn1c(=N)c(C(=O)OCC)cc2c(=O)n3cccc(C)c3nc21", "z-score": -0.017},
      {"smiles": "Cc1ccc(OCc2nn3c(-c4ccco4)nnc3s2)cc1", "z-score": -1.14},
      {"smiles": "O=C(CSCc1ccccc1Br)N/N=C/c1ccc2c(c1)OCO2", "z-score": -0.0558},
      {"smiles": "COc1ccc(NC(=O)c2ccco2)cc1NC(=O)c1ccc(Br)o1", "z-score": -0.82},
      {"smiles": "CCn1nc([N+](=O)[O-])c(C(C#N)c2nc3ccccc3n2C)c(Cl)c1=O", "note": "(stereo not given)", "z-score": -0.682},
      {"smiles": "N/C(Cc1cccs1)=N\\OC(=O)COc1ccccc1Cl", "z-score": -2.93},
      {"smiles": "COc1ccc(C(=O)Oc2ccc(/C=N/NC(=O)Cc3ccc([N+](=O)[O-])cc3)cc2)cc1", "z-score": 0.194},
      {"smiles": "CSc1nc2ccccc2cc1/C=C(\\C#N)c1cccc(C)c1", "z-score": "3.99 (active)"},
      {"smiles": "COC(=O)c1ccccc1NC(=S)NC(NC(=O)COc1ccccc1)C(Cl)(Cl)Cl", "note": "(stereo not given)", "z-score": -0.203},
      {"smiles": "CCOc1ccccc1CN(Cc1ccco1)S(=O)(=O)c1ccc(-n2cnnn2)c(OC)c1", "z-score": 0.115},
      {"smiles": "S=c1[nH]nc(-c2cc(-c3ccco3)[nH]n2)n1-c1ccccc1", "z-score": -0.141},
      {"smiles": "CCn1c(=NC(=O)CSC(C)=O)sc2cc(OC)ccc21", "z-score": 0.477},
      {"smiles": "S=C(NCCc1ccccc1)N/N=C/c1cccc(Cl)c1Cl", "z-score": 2.63},
      {"smiles": "CC(C)(C)NC(=O)C(c1ccncc1)N(C(=O)c1csnn1)c1ccccc1", "note": "(stereo not given)", "z-score": "6.21 (active)"},
      {"smiles": "CCn1c(CCNC(=O)c2ccc(Cl)cc2)n[nH]c1=S", "z-score": -0.774},
      {"smiles": "O=C(CCCOc1ccccc1)Nc1ccc2c(c1)OCCO2", "z-score": 0.0498},
      {"smiles": "CN1CCN(C(=O)c2ccc3c(=O)n(Cc4ccco4)c(=S)[nH]c3c2)CC1", "z-score": 0.757},
      {"smiles": "O=C(Cn1nnc(-c2ccccc2)n1)N=Nc1c(O)[nH]c2ccccc12", "z-score": -0.0918},
      {"smiles": "Cc1cccc(NC(=O)N(Cc2nc3ccccc3c(=O)[nH]2)C2CCCC2)c1", "z-score": 2.35},
      {"smiles": "O=C(CCNc1ccccc1)c1cccc([N+](=O)[O-])c1", "z-score": -0.134},
      {"smiles": "O=C(CCSc1ccc(Cl)cc1)NC1CCCCC1", "z-score": -0.109},
      {"smiles": "COc1ccc(NC(=O)c2ccco2)cc1NC(=O)c1ccc(C)cc1", "z-score": -0.304},
      {"smiles": "CCOC(=O)Cn1c(=N)n(CCOc2ccc3ccccc3c2)c2ccccc21", "z-score": 1.25},
      {"smiles": "COC(=O)c1nnn(CC(=O)Nc2cc(Cl)ccc2C)c1C(=O)OC", "z-score": -0.484},
      {"smiles": "O=[N+]([O-])c1cc(F)c(N2CCCCC2)cc1N1CCOCC1", "z-score": -0.193},
      {"smiles": "Fc1cccc2sc(Nc3nc4c(F)cccc4s3)nc12", "z-score": 2.09},
      {"smiles": "O=C(Cc1ccccc1)NC(=S)Nc1cc(C(F)(F)F)ccc1Cl", "z-score": 0.00533},
      {"smiles": "C=CCn1c(SCc2ccccc2)nc(O)cc1=O", "z-score": 2.19},
      {"smiles": "CN(C)S(=O)(=O)c1ccc(S(=O)(=O)NC2CCOC(C)(C)C2)cc1", "note": "(stereo not given)", "z-score": -1.16},
      {"smiles": "CCN(C(=O)c1cc2ccccc2oc1=O)c1cccc(C)c1", "z-score": 0.00276},
      {"smiles": "O=C(OCc1ccccc1)C1=[N+]([O-])OC(C(=O)OCc2ccccc2)C1c1c[nH]c2ccccc12", "note": "(stereo not given)", "z-score": -0.556},
      {"smiles": "O=C(c1ccco1)N1CCN(c2ccc(Cl)c(Cl)c2)CC1", "z-score": -0.938}
    ]}
  ]
}
